The source of these data is PubChem BioAssay (NCI).

About 83,000 compounds went through this panel and 20% of them were active in at least one assay; those are over-represented in the sample as a whole.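 96-well plates, one dose, 48 hours. Percent growth reported; active if below 10.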 Values without a mark were called inactive. Activity calls are given as the source filed them.

Common to all, as to assay: NCI-60 one-dose screen, 48 h (100 = growth as untreated, 0 = no growth, -100 = all killed)
Holding throughout (conditions): 10 µM

Test [1] relates to HCT-15 colon.
The test system of test [2] is HT29 colon.
For test [3], the system named is SNB-75 CNS.
For test [4], the system named is SNB-19 CNS.
Test [5] deals with U251 CNS.
Test [6] has as its system PC-3 prostate.
Test [7] relates to SK-MEL-5 melanoma.
Test [8] relates to UACC-62 melanoma.
Test [9] deals with LOX IMVI melanoma.
Test [10] concerns SK-MEL-28 melanoma.
Test [11] deals with SK-MEL-2 melanoma.
The subject of test [12] is EKVX NSCLC.
The test system of test [13] is SN12C renal.
In test [14] the test system is UO-31 renal.
Test [15] deals with TK-10 renal.
For test [16], the system named is ACHN renal.
Test [17] relates to CAKI-1 renal.
Test [18] relates to A498 renal.
Test [19] deals with CCRF-CEM leukemia.

As to `O=C(Nc1ccc(OCc2ccccc2)cc1)Nc1ccc(Cl)c(C(F)(F)F)c1`, the growth in [1] was 9.69% (active); in test [2], 6.91% (active); in test [3], -20.2% (active); in test [4], 8.37% (active); in test [5], -10.2% (active); in test [6] it was -0.967% (active). The growth in test [7] is -96.6% (active); in test [8], 14.1%; in [9], -25.1% (active); in test [10], 14.3%; in test [11] it was -40.2% (active); in test [12], 5.04% (active). Further, the growth in test [13] was 2.86% (active); in test [14] it was -1.46% (active); in [15], 21%; in test [16] it was 0.776% (active); in test [17], 3.68% (active); in [18] it was -15.1% (active). For the same compound, the growth in test [19] is -23.4% (active).
Take `CN1CCN(c2ccc(Nc3nc(NCCCNC(=O)c4ccc(F)cc4)c4sccc4n3)cc2)CC1`: the growth was 2.85% (active) in [1]; 11.2% in [2]; 108% in test [3]; 86% in test [4]; 19.7% in test [5]; 50.9% in [6]. Besides, the growth in [7] was 60.8%; in [8] it was 63.7%; in test [9] it was 13.4%; in [10], -45.3% (active); in [11], 106%; in test [12], 87.8%. Moreover, the growth is 78.8% in test [13]; 71.6% in [14]; 119% in test [15]; 36.7% in test [16]; 69.8% in [17]; 129% in [18]. The growth in test [19] is 18.8%.
Turning to `CN1CCN(c2ccc(Nc3nc(NCCNC(=O)c4ccc(C(F)(F)F)cc4)c4sccc4n3)cc2)CC1`, the growth in test [1] was -42.6% (active); in [2] it was -67% (active); in test [3], -10.7% (active); in [4], 31.5%; in test [5], -17.7% (active); in test [6], 41%. Further, the growth in [7] was -99.5% (active); in [8], -89.7% (active); in test [9] it was -93.9% (active); in test [10], -96.3% (active); in test [11], -41.9% (active); in test [12], 59.7%. Further, the growth is 73.6% in test [13]; 4.76% (active) in test [14]; 12% in test [15]; 10.7% in test [16]; 22.5% in [17]; 69% in [18]. Further, the growth in [19] is -31.1% (active).
Turning to `CCCS(=O)(=O)c1oc(-c2ccc(F)cc2)nc1S(=O)(=O)c1ccc(F)cc1`, the growth was -81.3% (active) in test [1]; -69.6% (active) in [2]; 53.4% in test [3]; 82.6% in test [4]; 31.7% in test [5]; 80.7% in test [6]. In addition, the growth in test [7] is 41.8%; in test [8] it was 22%; in test [9] it was -100% (active); in test [10], -98.7% (active); in [11] it was 36.7%; in [12], 82.8%. Besides, the growth is -85.4% (active) in test [13]; -100% (active) in test [14]; -97.2% (active) in [15]; -100% (active) in test [16]; -92.2% (active) in [17]; 113% in [18]. In [19], the growth was -51.3% (active).
As for `CC(=C(c1ccc(OCCN2CCCCCC2)cc1)c1ccc(OCCN2CCCCCC2)cc1)c1ccc(Cl)cc1`, the growth in test [1] is -76% (active); in test [2], -94.8% (active); in test [3], -97.2% (active); in test [4] it was -99.2% (active); in test [5], -100% (active); in test [6], -83.3% (active). Besides, the growth is -100% (active) in [7]; -98.3% (active) in test [8]; -100% (active) in test [9]; -98.5% (active) in test [10]; -91.7% (active) in test [11]; -89.3% (active) in [12]. Also, the growth in [13] was -92.4% (active); in test [14], -100% (active); in test [15] it was -98% (active); in [16], -100% (active); in test [17], -100% (active); in test [18], -90.9% (active). Also, the growth in test [19] is -61.5% (active).
Turning to `O=C(Nc1ccccc1)Nc1nc2ccccc2s1`, the growth in [1] is 66.7%; in test [2], 89.4%; in test [3], 109%; in test [4] it was 89.7%; in [5], 95.9%; in test [6], 67.3%. The growth in test [7] was 61.1%; in test [8] it was 48.3%; in test [9], 83.2%; in test [10] it was 41.4%; in test [11], 92.9%; in test [12], 64.1%. For the same compound, the growth in [13] is 88.9%; in [14], 57.5%; in [15] it was 95.4%; in [16] it was 82.2%; in [17], 76.7%; in test [18], 129%. The growth in [19] is 67.5%.
In the case of `CN1CCN(c2ccc(Nc3nc(N4CCN(S(=O)(=O)c5ccc(F)cc5)CC4)c4sccc4n3)cc2)CC1`, the growth in [1] was -79.8% (active); in test [2], -63.1% (active); in test [3] it was -97.9% (active); in test [4], -98.1% (active); in test [5] it was -98.5% (active); in test [6] it was -18.4% (active). The growth was -100% (active) in test [7]; -93.3% (active) in test [8]; -91.7% (active) in test [9]; -95.4% (active) in [10]; -72.7% (active) in test [11]; -89.5% (active) in test [12]. Besides, the growth was -86.4% (active) in test [13]; -87.1% (active) in test [14]; -77.9% (active) in test [15]; -100% (active) in test [16]; -96.3% (active) in test [17]; -94.3% (active) in [18]. Further, in test [19], the growth is -1.97% (active).
For `C#CCNC(=O)[C@]12CCC(C)(C)C[C@H]1C1=CC[C@@H]3[C@@](C)(CCC#N)[C@H](C(=C)C)CC[C@@]3(C)[C@]1(C)CC2`, the growth in [1] is 33.2%; in test [2], 48.9%; in test [3] it was 82.5%; in test [4] it was 64.3%; in test [5], 54.6%; in [6] it was 26.3%. The growth in test [7] was 42.7%; in [8], 52.1%; in test [9], -53.1% (active); in test [10] it was 74.6%; in test [11], 57.2%; in test [12], 57.8%. Also, the growth in [13] was 68.7%; in [14], 36.6%; in test [15] it was 71.5%; in [16] it was 60.2%; in test [17], 40.3%; in [18] it was 129%. For the same compound, the growth in [19] is 26.2%.
